# Measured values published in PubChem BioAssay (NCATS).
# Inconclusive results are not listed. Entries that show only a call come without a potency. Unmarked numbers belong to inactive results. Active and inactive are the calls of the source. Calls come from the whole dose curve; as a rule, active = well fitted inhibition curve with a large enough effect; inconclusive = small, poorly fitted or top-dose-only effect; inactive = no such curve, though single readings can be large or run the other way. Residues, ends and D or L forms follow the SMILES beside them.
# Assay: Counterscreen qHTS for small molecule stabilizers of the endoplasmic reticulum resident proteome: GLuc-NoTag assay (AID 1508627)
# Settings: Gaussia luciferase NoTag secretion counterscreen, luminescence, thapsigargin 100 nM for final 4 h; series mostly up to 76.4 µM
# From the text: Assay Provider: Brandon K. Harvey Ph.D.
# National Institute on Drug Abuse, National Institutes of Health, Baltimore, MD
# Endoplasmic reticulum (ER) dysregulation is associated with human pathologies including neurodegenerative, cardiovascular, muscular, and diabetic conditions. Maintenance of ER calcium is critical for functions of the ER and its depletion can lead to loss of ER resident proteins, in a process termed exodosis. Therapeutic compounds capable of attenuating the redistribution of ER proteins under pathological conditions may slow or stop disease progression. To identify such compounds, we performed a quantitative high-throughput screen (qHTS) using the SERCaMP assay, which monitors secretion of ER resident proteins triggered by calcium depletion.
# SERCaMP was initially developed as a reporter of ER calcium homeostasis using a Gaussia luciferase with a modified signal peptide and carboxy-terminus (GLuc-SERCaMP), modifications that confer secretion of the reporter in response to ER calcium depletion (Henderson et al., 2014). The assay was used to screen 9,501 compounds, including a collection of drugs approved by the FDA (US), EMA (EU), NHI (Japan), and HC (Canada) regulatory agencies (Huang et al., 2011). Since the SERCaMP reporter reflects the exodosis phenomenon (Trychta et al., 2018a), compounds identified in the screen have the potential to prevent exodosis by different mechanisms such as stabilizing ER calcium or augmenting ERS retrieval.
# 1. Henderson, M.J., Wires, E.S., Trychta, K.A., Richie, C.T., and Harvey, B.K. (2014). SERCaMP: a carboxy-terminal protein modification that enables monitoring of ER calcium homeostasis. Mol Biol Cell 25, 2828-2839.
# 2. Huang, R., Southall, N., Wang, Y., Yasgar, A., Shinn, P., Jadhav, A., Nguyen, D.T., and Austin, C.P. (2011). The NCGC pharmaceutical collection: a comprehensive resource of clinically approved drugs enabling repurposing and chemical genomics. Sci Transl Med 3, 80ps16.
# 3. Trychta, K.A., Back, S., Henderson, M.J., and Harvey, B.K. (2018a). KDEL Receptors Are Differentially Regulated to Maintain the ER Proteome under Calcium Deficiency. Cell Rep 25, 1829-1840 e1826.
# SEQUENCE No. (1, 2, 3, etc.); […] (e.g., Cells, Incubation, Reagent, etc.); VALUE and DESCRIPTION.
# 1; Reagent; 5 uL; 1000 SH-SY5Y cells per wells
# 3; Compound; 23 nL; Control inhibitor / compound library
# 5; Reagent; 100 nM; Thapsigargin
# 7; Reagent; 1 uL; 0.5x coelenterazine
# 8; Detection; Luminescence; ViewLux imaging system
# NOTES (numbers refer to sequence above)
# 1; SH-SY5Y human neuroblastoma cells stably expressing the constitutively secreted GLuc (SH-SY5Y-GLuc-NoTag) cells were seeded in 1,536 well white tissue culture treated plates (Corning, Cat# 7464) in DMEM-high glucose-sodium pyruvate (ThermoFisher Scientific, Cat #10569) supplemented with 10% bovine growth serum (Hyclone), 10 U/ml penicillin (Gibco), 10 ug/ml streptomycin (Gibco), and 20 mM HEPES.
# 2; Assay plates were incubated for 5 hour at 37C in a humidified incubator containing 5% CO2.
# 4; Cells were then incubated for 19 hours at 37C, 5% CO2.
# 5; Thapsigargin was added at 100 nM to deplete ER calcium stores.
# 6; Cells were incubated for 4 hour (37 °C, 5% CO2)
# 7; Gaussia luciferase in the medium was measured by adding 1 ul of 0.5x coelenterazine (final concentration 0.07x) prepared in Gaussia Luciferase Glow Assay Buffer (Pierce), without addition of the Cell Lysis Buffer Reagent.
# 8; Luminescence was measured using a ViewLux CCD imaging system (Perkin Elmer) equipped with clear filters. […] The same controls were also used for the calculation of the Z' factor, a measure of assay quality control, as previously described (Zhang et al., 1999). For the initial validation of activity in the SERCaMP assays, hits from the primary screen were assayed again at 11-concentrations (1.3 nM - 76.6 uM). SH-SY5Y-GLuc-SERCaMP cells were assayed for ER Ca2+ depletion as outlined above.
# 1. Zhang, J.H., Chung, T.D., and Oldenburg, K.R. (1999). […]
Structure (SMILES),Potency,"activity change, negative = inhibition"
Cc1nc2cnc(N3CCN(C)CC3)nc2n(Cc2cccs2)c1=O,inactive,
COc1ccc(CNc2ncnc3ccc(-c4ccccc4CN(C)C)cc23)c(OC)c1,inactive,
Cc1nc2cnc(N3CCNCC3)nc2n(Cc2cccs2)c1=O,inactive,
CN(C)c1ncc2nc(CCc3ccccc3)c(=O)n(C[C@H]3CCCO3)c2n1,inactive,
O=C(Nc1cccc(F)c1)N1CCC2(CC1)CCN(S(=O)(=O)c1ccccc1)CC2,inactive,
CN1CCN(c2ncncc2-c2ccccc2C(F)(F)F)CC1,inactive,
CCC(C)C(N)C(=O)NC(CC(N)=O)C(=O)NC(CC(C)C)C(=O)NC(CCCCN)C(=O)NC(C)C(=O)NC(CC(C)C)C(=O)NC(C)C(=O)NC(C)C(=O)NC(CC(C)C)C(=O)NC(C)C(=O)NC(CCCCN)C(=O)NC(CCCCN)C(=O)NC(C(=O)NC(CC(C)C)C(N)=O)C(C)CC (stereo not given),inactive,
FC(F)(F)c1ccccc1-c1nccc(N2CCNCC2)n1,inactive,
N#CCCn1c(=O)c(-c2ccc(Cl)cc2)nc2cnc(OCc3ccccc3)nc21,inactive,
C1CCC[C@H]2CCCN3CC[C@H](CCCCCC[C@@H]4CCCN5CC[C@H](CC1)OC45)OC23,,16.2% [at 9.46 µM]
CC[C@H](C)[C@H](NC(=O)[C@H](CC(=O)O)NC(=O)[C@H](CC(N)=O)NC(=O)[C@@H](NC(=O)[C@H](CCCNC(=N)N)NC(=O)[C@@H](NC(=O)[C@@H](NC(=O)[C@@H](NC(=O)[C@@H](NC(=O)[C@H](CCCCN)NC(=O)[C@@H](NC(=O)[C@H](CC(C)C)NC(=O)[C@@H](NC(=O)[C@H](CCCCN)NC(=O)[C@@H](NC(=O)[C@H](CC(=O)O)NC(=O)[C@H](CC(=O)O)NC(=O)[C@H](CCC(N)=O)NC(=O)[C@@H](NC(=O)[C@H](CCCCN)NC(=O)[C@H](CCC(N)=O)NC(=O)[C@@H](NC(=O)[C@@H]1CCCN1C(=O)[C@@H](N)C(C)C)[C@@H](C)CC)C(C)C)[C@@H](C)O)[C@@H](C)O)[C@@H](C)CC)[C@@H](C)O)[C@@H](C)CC)C(C)C)[C@@H](C)O)[C@@H](C)CC)C(=O)N[C@@H](CO)C(=O)N[C@@H](Cc1cnc[nH]1)C(=O)N[C@H](C(=O)N[C@@H](CCC(N)=O)C(=O)N[C@@H](CO)C(=O)N[C@H](C(=O)N[C@@H](CO)C(=O)N[C@@H](CO)C(=O)N[C@@H](CCCCN)C(=O)N[C@@H](CCC(N)=O)C(=O)N[C@@H](CCCCN)C(=O)O)C(C)C)[C@@H](C)O (H-VPIQKVQDDTKTLIKTIVTRINDISHTQSVSSKQK-OH),,-4.21% [at 9.46 µM]
CCNc1ncc2nc(CCc3ccccc3)c(=O)n(-c3ccccc3)c2n1,inactive,
c1cncc(-c2nc(N3CCNCC3)c3ccccc3n2)c1,inactive,
COc1ccc(-n2c(=O)c(-c3ccccc3)nc3cnc(N4CCN(C)CC4)nc32)cc1,inactive,
OC[C@H]1NC[C@@H](O)[C@@H](O)[C@@H]1O,inactive,
CN1CCN(c2nc(-c3ccc4c(c3)OCO4)nc3ccccc23)CC1,inactive,
O=c1c(-c2cc(F)cc(F)c2)nc2cnc(N3CCNCC3)nc2n1-c1ccccc1,inactive,
COc1ccccc1-c1cncnc1NCCN1CCOCC1,inactive,
O=c1cnc2cnc(N3CCNCC3)nc2n1Cc1ccc(F)cc1,inactive,
O=c1c(-c2ccccc2)nc2cnc(N3CCNCC3)nc2n1-c1ccccc1,inactive,

Structure (SMILES),Potency,"activity change, negative = inhibition"
COc1ccc(-n2c(=O)c(C)nc3cnc(N4CCNCC4)nc32)cc1,inactive,
Cc1ccc(C(=O)N/C(=C\c2cccs2)c2nc3ccccc3[nH]2)cc1,inactive,
O=C(c1cc(C(F)(F)F)cc(C(F)(F)F)c1)N1CCC2(CC1)CCN(c1ccncc1)CC2,inactive,
O=c1c(-c2cccs2)nc2cnc(N3CCNCC3)nc2n1CCc1ccccc1,inactive,
COc1ccc(-n2c(=O)c(-c3ccccc3)nc3cnc(N4CCNCC4)nc32)cc1,inactive,
Cn1c(=O)c(CCc2ccccc2)nc2cnc(OCc3ccccc3)nc21,inactive,
CN1CCN(c2ncc3nc(-c4cccs4)c(=O)n(-c4ccccc4)c3n2)CC1,inactive,
Fc1ccc(Nc2ccnc(-c3ccccc3C(F)(F)F)n2)cc1,inactive,
CN1CCN(c2ncnc3ccc(-c4ccccc4C#N)cc23)CC1,inactive,
COc1ccc(Oc2ncc3nc(-c4cc(F)cc(F)c4)c(=O)n(CCC#N)c3n2)cc1,inactive,
Cc1ccccc1-c1nc(N2CCNCC2)c2ccccc2n1,inactive,
O=c1cnc2cnc(N3CCNCC3)nc2n1Cc1cccs1,inactive,
COc1ccc(Oc2ncc3nc(CCc4ccccc4)c(=O)n(C[C@H]4CCCO4)c3n2)cc1,inactive,
COc1cccc(CN2CCN(C(=O)c3ccc(-c4ccccc4)cc3)CC2)c1OC,inactive,
CN(C)c1nccc(N(Cc2ccccc2)Cc2ccccc2)c1C#N,inactive,
CN1CCN(c2ncnc3ccc(-c4ccccc4Cl)cc23)CC1,inactive,
CN1CCN(c2nc(-c3cccc(C#N)c3)nc3ccccc23)CC1,inactive,
COc1ccc(C2Nc3ccccc3C(=O)N2c2ccccc2)cc1COc1ccc(NC(C)=O)cc1 (stereo not given),inactive,
Cc1noc(C)c1-c1nc(N2CCNCC2)c2ccccc2n1,inactive,
CN1CCN(c2ncc3nc(-c4ccccc4)c(=O)n(-c4ccccc4)c3n2)CC1,inactive,
